Data as given in PubChem BioAssay (NCATS).
Results filed as inconclusive are left out. Calls of active or inactive are those of the source. Calls come from the whole dose curve; as a rule, active = well fitted cell-killing curve with a large enough effect; inconclusive = small, poorly fitted or top-dose-only effect, or effect the other way; inactive = no such curve, though single readings can be large or run the other way.

Experiment: Quantitative High-Throughput drug screen in 47 multiple myeloma cell lines against the NCATS MIPE library collection: XG6_PLB cell viability assay (AID 1919865); note: nearly all actives have a fitted effect of over 40% in size
Conditions: XG6 myeloma viability, CellTiter-Glo ATP luminescence, 48 h; series mostly up to 45.8 µM
Excerpt: PI: Beverly A. Mock Ph.D.
Laboratory of Cancer Biology and Genetics,
Center for Cancer Research, National Cancer Institute,
National Institute of Health, Bethesda, Maryland
Drug resistance and disease progression are common in multiple myeloma (MM) patients, underscoring the need for new therapeutic combinations. […] We hypothesized that effective combinations would reduce MYC expression and enhance p16 activity. […] These preclinical data identify potentially useful drug combinations for evaluation in drug-resistant MM and reveal potential mechanisms of combined drug sensitivity.
Described herein is the primary MIPE qHTS used to cherrypick compounds. Validated compounds were then further tested for potential synergistic activiy.
[1] Peat TJ, Gaikwad SM, Dubois W, Gyabaah-Kessie N, Zhang S, Gorjifard S, Phyo Z, Andres M, Hughitt VK, Simpson RM, Miller MA, Girvin AT, Taylor A, Williams D, D'Antonio N, Zhang Y, Rajagopalan A, Flietner E, Wilson K, Zhang X, Shinn P, Klumpp-Thomas C, McKnight C, Itkin Z, Chen L, Kazandijian D, Zhang J, Michalowski AM, Simmons JK, Keats J, Thomas CJ, Mock BA. Drug combinations identified by high-throughput screening promote cell cycle transition and upregulate Smad pathways in myeloma. Cancer Lett. 2023 Aug 1;568:216284. doi: 10.1016/j.canlet.2023.216284. Epub 2023 Jun 24. PMID: 37356470; PMCID: PMC10408729.
SEQUENCE No. (e.g., 1, 2, 3, etc.); […] (e.g., Cells, Incubation, Reagent, etc.); VALUE and DESCRIPTION.
1; Cells; 5 uL; white, solid bottom 1536-well Greiner assay plate.
2; Compounds; 23 nL; Kalypsis pin tool (Wako USA) equipped with a 1536-well pin head to transfer to the assay plates.
3; Incubation; 48 hours; 37C incubation.
4; Reagent;5uL; CellTiter Glo (Promega).
5; Detector; 425V; Luminescence; Viewlux PerkinElmer.
NOTES (numbers refer to Sequence numbers above)
1. The cell-based screening methods employed in this study were like those previously published. Briefly, the corresponding myeloma cell lines were screened in 1,536-well plates with 500 cells, 5-uL per well for inhibition of cell viability (assessed by measuring ATP levels with CellTiterGlo).
2. NCATS MIPE 4.0 library of approved and investigational drugs were added using the Kalypsis pin tool. Wells treated with DMSO only for 100% viability and media only for 0% viability were used as controls.
3. The assay plates were covered and incubated for 48 hours in a 37C, 5% CO2 incubator with controlled humidity.
4. After 48 hours, CellTilter-GloTM luminescent substrate mix (Promega) reagent was added to the assay plate and plates we incubated for 5 min at room temperature.
5. Signal was measured as median relative luminescence units on a ViewLux (PerkinElmer) multiplate reader.
[1] Heske CM, Davis MI, Baumgart JT, Wilson K, Gormally MV, Chen L, Zhang X, Ceribelli M, Duveau DY, Guha R, Ferrer M, Arnaldez FI, Ji J, Tran HL, Zhang Y, Mendoza A, Helman LJ, Thomas CJ. Matrix Screen Identifies Synergistic Combination of PARP Inhibitors and Nicotinamide Phosphoribosyltransferase (NAMPT) Inhibitors in Ewing Sarcoma. Clin Cancer Res. 2017 Dec 1;23(23):7301-7311. doi: 10.1158/1078-0432.CCR-17-1121. Epub 2017 Sep 12. PMID: 28899971; PMCID: PMC6636827.
Potency is the fitted concentration of half-maximal effect.

| Structure (SMILES) | Potency |
| --- | --- |
| CC(C)[C@]12O[C@@H]1[C@@H]1O[C@]13[C@]1(O[C@H]1C[C@@H]1C4=C(CC[C@@]13C)C(=O)OC4)[C@H]2O | inactive |
| CC[C@@H]1[C@@H](C)O[C@@](O)([C@@H](C)[C@H](O)[C@H](C)[C@H]2OC(=O)C=CC=C[C@@H](C)[C@@H]([C@@H](C)[C@@H](O)[C@H](C)[C@@]3(O)C[C@H](O[C@H]4C[C@H](O)[C@H](O)[C@H](C)O4)[C@H](CC)[C@@H](C)O3)OC(=O)C=CC=C[C@@H]2C)C[C@H]1O[C@H]1C[C@H](O)[C@H](O)[C@H](C)O1 | 469 nM (active) |
| CC(=O)O[C@@]12CO[C@H]1C[C@H](O)[C@@]1(C)C(=O)[C@H](O)C3=C(C)[C@@H](O)C[C@@](O)([C@@H](OC(=O)c4ccccc4)[C@@H]21)C3(C)C | 418 nM (active) |
| C[C@]12CCC(=O)C(O)=C1CC[C@@H]1[C@H]3CCC(=O)[C@@]3(C)CC[C@@H]12 | inactive |
| CCN1C[C@]2(OC(=O)c3ccccc3NC(C)=O)CC[C@H](OC)[C@@]34[C@H]5CC6[C@@H](OC)C[C@](O)(C(C[C@@H]23)[C@@H]14)[C@@]5(O)[C@@H]6OC | inactive |
| CCOP(=O)(OCC)C(C)NC(=O)N(CCCl)N=O (stereo not given) | inactive |
| CSCC[C@@H](NC(=O)[C@@H](Cc1ccccc1)NC(=O)CNC(=O)CNC(=O)[C@@H](N)Cc1ccc(O)cc1)C(=O)O | inactive |
| c1ccc2c(CN3CCNCC3)cccc2c1 | inactive |
| CC=C(C)C(=O)O[C@H]1C(C)=C2[C@@H]3OC(=O)[C@@](C)(O)[C@@]3(O)[C@@H](OC(=O)CCC)C[C@](C)(OC(C)=O)[C@@H]2[C@@H]1OC(=O)CCCCCCC | 372 nM (active) |
| CC1(N2CCC(n3c([C@@H]4CCCNC4)nc4ccccc43)CC2)CCCCCCC1 | 9350 nM (active) |
| N#C[C@H](O[C@@H]1O[C@H](CO[C@@H]2O[C@H](CO)[C@H](O)[C@H](O)[C@H]2O)[C@H](O)[C@H](O)[C@H]1O)c1ccccc1 | 18700 nM (active) |
| CC(C)(C)c1cc(C=C(C#N)C#N)cc(Br)c1O | 14800 nM (active) |
| COc1cc2cc(c1Cl)N(C)C(=O)C[C@H](OC(=O)C(C)C)[C@]1(C)O[C@H]1[C@H](C)[C@@H]1C[C@@](O)(NC(=O)O1)[C@H](OC)C=CC=C(C)C2 | inactive |
| C1=C2CCCN[C@H]2[C@@H]2C[C@H]1[C@@H]1CCCCN1C2 | inactive |
| CC1=C(O)C(=O)C=C2C1=CC=C1[C@@]2(C)CC[C@@]2(C)[C@@H]3C[C@](C)(C(=O)O)CC[C@]3(C)CC[C@]12C | 743 nM (active) |
| C=CCON=C(C[C@H]1O[C@@H]2O[C@]3(C)CC[C@@H]4[C@H](C)CC[C@@H]([C@H]1C)[C@@]24OO3)[C@H]1O[C@@H]2O[C@]3(C)CC[C@H]4[C@H](C)CC[C@@H]([C@@H]1C)[C@@]24OO3 | 264 nM (active) |
| O=c1[nH]c2ccccc2n1C1CCN(Cc2ccc(-c3[nH]c4cc5ncnc5cc4nc3-c3ccccc3)cc2)CC1 | 7430 nM (active) |
| CC(O)=C(C#N)C(=O)Nc1cc(Br)ccc1Br | inactive |
| CCN(CC)C(=O)c1ccc(C2=CC3(CCNCC3)Oc3cccc(O)c32)cc1 | inactive |
| CC(=O)OCC1=C(C(=O)O)N2C(=O)[C@@H](N)[C@@H]2SC1 | inactive |

| Structure (SMILES) | Potency |
| --- | --- |
| CCCC[N+]1(C)[C@H]2CC(OC(=O)[C@H](CO)c3ccccc3)C[C@H]1[C@H]1O[C@H]12 (stereo not given in full) | inactive |
| CC=C(C)C(=O)N[C@@H](c1ccccc1)[C@@H](O)C(=O)O[C@H]1C[C@@]2(O)[C@@H](OC(=O)c3ccccc3)[C@@H]3[C@]4(OC(C)=O)CO[C@@H]4C[C@H](O)[C@@]3(C)C(=O)[C@H](OC(C)=O)C(=C1C)C2(C)C | inactive |
| CC(C)N(CCNC(=O)CN1CCCC1=O)C(C)C | inactive |
| Cc1ccccc1-n1c(Cn2ncc3c(N)ncnc32)nc2cccc(C)c2c1=O | 41.8 nM (active) |
| COc1cc([C@@H]2c3cc4c(cc3[C@@H](O)C3COC(=O)C32)OCO4)cc(OC)c1O (stereo not given in full) | 14.8 nM (active) |
| COc1ccc2c(c[n+](C)c3c4cc5c(cc4ccc23)OCO5)c1OC | 5260 nM (active) |
| COC1=C[C@@H]2[C@@H]3Cc4ccc(OC)c(O)c4[C@]2(CCN3C)CC1=O | 1180 nM (active) |
| COc1ccc(C(=O)c2c(C)n(CCN3CCOCC3)c3cc(I)ccc23)cc1 | 10500 nM (active) |
| CO[C@H]1CCC(O[C@H]2C[C@H]([C@]3(C)CC[C@]4(C[C@H](O)[C@@H](C)[C@@H]([C@@H](C)C=C(C)C(=O)[C@H](C)C[C@H](C)C(=O)O)O4)O3)O[C@]3(O[C@@H]([C@H]4O[C@@](O)(CO)[C@H](C)C[C@H]4C)C[C@H]3C)[C@H]2C)O[C@H]1C (stereo not given in full) | 418 nM (active) |
| O=C1CCC[C@@H]2[C@H]3CCCN4CCC[C@@H](CN12)[C@@H]34 | inactive |
| COCC1(CO)C(=O)C2CCN1CC2 (stereo not given) | 1660 nM (active) |
| CN(C)[C@@H]1C(=O)C(C(N)=O)=C(O)[C@@]2(O)C(=O)C3=C(O)c4c(O)cccc4[C@@](C)(O)[C@H]3[C@H](O)[C@@H]12 | 5900 nM (active) |
| O=C(Oc1ccc([N+](=O)[O-])cc1)N1CCC(C(O)(c2ccc3c(c2)OCO3)c2ccc3c(c2)OCO3)CC1 | 16600 nM (active) |
| Oc1ccc2c3c1O[C@H]1c4[nH]c5c(c4C[C@@]4(O)[C@@H](C2)N(CC2CC2)CC[C@]314)C[C@@]1(O)[C@H]2Cc3ccc(O)c4c3[C@@]1(CCN2CC1CC1)[C@H]5O4 | inactive |
| C=C[C@@H]1CN2CCC1C[C@@H]2[C@@H](O)c1ccnc2ccccc12 (stereo not given in full) | 18700 nM (active) |
| CC(C)(O)C=CC(=O)[C@](C)(O)[C@H]1[C@H](O)C[C@]2(C)[C@@H]3CC=C4[C@@H](C=C(O)C(=O)C4(C)C)[C@]3(C)C(=O)C[C@@]12C | 66.2 nM (active) |
| O=C(NCC1CCOCC1)c1cnc(Nc2ccc(Cl)cc2Cl)nc1C(F)(F)F | 6620 nM (active) |
| N=c1c2c(-c3ccccc3)c(-c3ccccc3)n(Cc3ccccc3)c2ncn1C1CCC(O)CC1 (stereo not given) | 6620 nM (active) |
| CCc1c(C(=O)C(N)=O)c2c(OCC(=O)O)cccc2n1Cc1ccccc1 | inactive |
| CC(C)[C@H]1C(=O)N[C@H](CO)Cc2c[nH]c3cccc(c23)N1C | 93.5 nM (active) |
